The structures appear in SMILES notation. Active and inactive are the calls of the source. How the source made its calls: active means hit-call score of the fitted dose curve at least 0.9, where 1 is the maximum; inactive means score below 0.9.

The target of the assay is Cellular tumor antigen p53 (Homo sapiens) (UniProt P04637). Nature of the assay: ATG_p53_CIS: Attagene CIS-FACTORIAL HepG2 Assay for human p53 Transcription Factor (AID 2282994). The note with it: HepG2 p53 cis-element reporter, Attagene mRNA; actives raise or lower the signal. Here is the method: ATG_CIS is a cell-based, multiplexed-readout assay that uses HepG2, a human liver cell line, with measurements taken at 24 hours after chemical dosing in a 24-well plate.ATG_p53_CIS is one of 52 assay component(s) measured or calculated from the ATG_CIS assay. It is designed to make measurements of mRNA induction, a form of inducible reporter, as detected with fluorescence intensity signals by Reverse transcription polymerase chain reaction (RT-PCR) and Capillary electrophoresis technology.Data from the assay component ATG_p53_CIS was analyzed into 1 assay endpoint. This assay endpoint, ATG_p53_CIS, was analyzed with bidirectional fitting relative to DMSO as the negative control and baseline of activity. Using a type of inducible reporter, measures of mRNA for gain or loss-of-signal activity can be used to understand the reporter gene at the transcription factor-level as they relate to the gene TP53. Furthermore, this assay endpoint can be referred to as a primary readout, because this assay has produced multiple assay endpoints where this one serves a reporter gene function. To generalize the intended target to other relatable targets, this assay endpoint is annotated to the dna binding intended target family, where the subfamily is tumor suppressor.
Chain of Cellular tumor antigen p53 (Homo sapiens) (P04637 whole entry, looked up): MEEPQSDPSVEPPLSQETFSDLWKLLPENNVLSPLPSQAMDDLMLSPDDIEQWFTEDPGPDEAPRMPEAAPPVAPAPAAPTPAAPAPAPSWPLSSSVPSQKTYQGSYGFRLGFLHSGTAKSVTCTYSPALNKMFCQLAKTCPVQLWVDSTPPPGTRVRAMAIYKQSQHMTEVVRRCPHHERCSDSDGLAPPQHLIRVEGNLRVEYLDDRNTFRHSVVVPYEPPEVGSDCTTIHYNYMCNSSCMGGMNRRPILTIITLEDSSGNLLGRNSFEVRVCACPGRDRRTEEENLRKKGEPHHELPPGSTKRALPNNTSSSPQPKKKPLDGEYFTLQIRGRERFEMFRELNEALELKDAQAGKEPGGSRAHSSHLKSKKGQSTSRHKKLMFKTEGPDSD
Human liver HepG2 cells are transiently transfected with multiple reporter transcription units (MRTUs) in 6-well plates using FuGene 6 reagent (Roche; 3 ml FuGene/1 mg DNA). The MRTU constructs are regulated by a cis-regulating element (promoter). […] A major difference between the CIS and TRANS system is that in CIS activities of endogenous TFs are measured, whereas the TRANS assay evaluates changes in activities of exogenous, chimeric NR-Gal4 proteins. […] At the end of 24 hour incubation, total RNA was isolated using TriZol reagent (Invitrogen). The isolated RNA is then reverse-transcribed using oligo(dT) primer and Mo-MLV reverse transcriptase (Invitrogen) with DNAse I (Ambion) treatment for 30 min. The one-tenth of the produced cDNA was amplified by PCR using Taq DNA polymerase (Invitrogen) and two reporter sequence-specific primers. The PCR products were fluorescently labeled by primer extension with 6-arboxyfluorescein (6-FAM) 5'-labeled reporter sequence-specific primer (2 min at 95 C, 20 s at 68 C and 10 min at 72 C) and these products were digested with 5U of HpaI (New England Biolabs) for 2h at 37 C. The fragments were purified using Qiaquick PCR columns (Qiagen), analyzed on an ABI 3130xL genetic analyzer (Applied Biosystems) with peak positions identified by using a set of X-rhodamine (ROX)-labeled MapMarker1000 molecular weight standards (BioVentures). The raw capillary electrophoresis data was processed using Attagraph software (Attagene).
For `[Cu+]`, the compound was called inactive.
Still for that read-out and setting: for `CC(=O)OC(C)(C)C` the value was “inactive”; for `CC1(C)CC(N)CC(C)(CN)C1` (stereo not given), “inactive”.
On to `CCOC(=O)COC(=O)c1ccccc1C(=O)OCC`, for which the call was inactive.
With `CCCCOCCOCCOCCO`, the outcome was inactive.
Regarding `CC1(C)CC(=O)CC(C)(C)N1`, the compound was classed as inactive.
For the compound `OC[C@@H](O)[C@H](O)[C@@H](O)[C@@H](O)CO`, the compound was classed as inactive.
On the same count and under the same terms, the same measure for `S=c1[nH][nH]c(=S)s1`: “inactive”; for `c1ccc(Cc2ccccc2)cc1`: “inactive”; for `CCC(=O)OCC=Cc1ccccc1`: “inactive”.
For `CC(CO)c1ccccc1` (stereo not given), the outcome was inactive.
As for `CC/C=C\CCCCO`, the result was inactive.
As for `CC(C)OB(OC(C)C)OC(C)C`, the compound was called inactive.
Take `CC(=O)CCc1ccc(O)cc1`: the call was inactive.
The same measure, in the same setting: for `CC(C)(C)c1cccc(O)c1` the value was “inactive”; for `CCCCCCCCCOS(=O)(=O)O`, “inactive”; for `CC(C)C(=O)OCC=Cc1ccccc1`, “inactive”.
Regarding `CC(C)COC(=O)c1ccccc1O`, the result was inactive.
Turning to `O=Cc1ccccc1O`, the call was inactive.
On the same count and under the same terms, the same measure for `CCC(=O)OC/C=C(\C)CCC=C(C)C`: “inactive”.
Consider `CCOC(=O)CCCCCCCCC(=O)OCC`, for which the call was inactive.
Take `CCNC(=S)NCC`: the result was inactive.
For `CCC(C)(CCCC(C)C)OC(C)=O` (stereo not given), the result was inactive.
The same measure, in the same setting: for `CCCCCCCCOS(=O)(=O)O` the value was “inactive”; for `Brc1cc(Br)cc(Br)c1`, “inactive”; for `C=C1CC/C=C(\C)CC[C@@H]2[C@@H]1CC2(C)C`, “inactive”.
As usually defined, the AC50 is the midpoint of the concentration-response curve, whichever way the signal moves. Consider `CC(=O)C1=C(C)[C@@H]2C[C@@]3(C1)[C@H](C)CC[C@H]3C2(C)C`, for which the half-maximal activity concentration (AC50) is 100 µM (active).
With `C=C(C)C(=O)OCCC(C)OC(=O)C(=C)C` (stereo not given), the compound was called inactive.
Turning to `CCC(C)(C)C1CCC(OC)CC1` (stereo not given), the call was inactive.
Consider `COC(=O)C(C)Oc1ccc(Oc2ncc(C(F)(F)F)cc2Cl)cc1` (stereo not given), for which the outcome was inactive.
Take `CC(C)C(=O)c1ccccc1`: the call was inactive.
For `CCCCCC(=O)O[C@]1(C(C)=O)CC[C@H]2[C@@H]3CCC4=CC(=O)CC[C@]4(C)[C@H]3CC[C@@]21C`, the compound was classed as inactive.
Same read-out and setting: the same measure for `CCCO`: “inactive”; for `CCO[Si](CC)(OCC)OCC`: “inactive”; for `CCC(C)(C)C1CCC(=O)CC1`: “inactive”.
With `c1ccc2scnc2c1`, the compound was classed as inactive.
In the case of `COc1ccc(C(C)=O)cc1`, the compound was classed as inactive.
With `CC(=O)CC(=O)N(C)C`, the call was inactive.
`NC(=O)c1cnccn1`: the call was inactive.
Regarding `C=COCC1CCC(COC=C)CC1` (stereo not given), the compound was called inactive.
